Assay results reported in PubChem BioAssay (Tox21).
Results filed as inconclusive are left out. The source made the active and inactive calls. Unless noted, calls follow the shape of the dose curve; as a rule, active = well fitted curve in the direction sought with a large enough effect in the repeat runs; inconclusive = weak or mixed curves; inactive = no such curve, though single readings can be large; an effect the other way counts as inactive or inconclusive.

Legend:
[1] = qHTS assay to identify small molecule antagonists of the estrogen receptor alpha (ER-alpha) signaling pathway using the BG1 cell line in the presence of 0.1 nM 17-beta-estradiol - cell viability counter screen (AID 1259241); also: nearly all actives have a fitted effect of over 40% in size
Outline: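 Estradiol-stimulated (0.1 nM) VM7Luc4E2 cells exposed to compounds 22 hr; viability measured by fluorescence of cleaved CellTiter-Fluor substrate after 30 min.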

[2] = qHTS assay to identify small molecule antagonists of the androgen receptor (AR) signaling pathway using the MDA cell line in the presence of 0.5 nM R1881 - cell viability counter screen (AID 1259242); also: nearly all actives have a fitted effect of over 45% in size
Outline: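 Counter screen for cytotoxicity run in the same wells as the AR antagonist reporter screen: MDA-kb2 cells were treated 16 hr with test compounds and 0.5 nM R1881, then live-cell protease activity was measured by fluorescence.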

[3] = molecular target: Estrogen receptor (Homo sapiens) (UniProt P03372); assay: qHTS assay to identify small molecule antagonists of the estrogen receptor alpha (ER-alpha) signaling pathway using the BG1 cell line in the presence of 0.1 nM 17-beta-estradiol (AID 1259244); also: nearly all actives have a fitted effect of over 50% in size
Sequence of Estrogen receptor (Homo sapiens) (P03372 whole entry, looked up): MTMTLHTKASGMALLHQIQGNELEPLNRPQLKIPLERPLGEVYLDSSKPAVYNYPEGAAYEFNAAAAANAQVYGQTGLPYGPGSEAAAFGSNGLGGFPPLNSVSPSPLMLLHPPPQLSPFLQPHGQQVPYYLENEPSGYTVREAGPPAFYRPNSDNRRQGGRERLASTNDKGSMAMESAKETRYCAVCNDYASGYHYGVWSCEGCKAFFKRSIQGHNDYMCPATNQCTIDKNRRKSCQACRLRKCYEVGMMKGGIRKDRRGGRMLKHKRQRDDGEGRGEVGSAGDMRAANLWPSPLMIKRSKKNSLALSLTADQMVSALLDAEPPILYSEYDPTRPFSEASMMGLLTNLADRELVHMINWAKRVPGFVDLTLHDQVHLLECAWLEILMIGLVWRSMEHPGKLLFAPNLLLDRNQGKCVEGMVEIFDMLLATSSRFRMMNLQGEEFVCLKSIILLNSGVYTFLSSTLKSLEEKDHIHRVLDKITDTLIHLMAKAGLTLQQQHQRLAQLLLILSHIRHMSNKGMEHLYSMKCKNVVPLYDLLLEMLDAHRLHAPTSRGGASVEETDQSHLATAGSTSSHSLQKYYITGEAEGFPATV
Outline: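 Cells: VM7Luc4E2, endogenous ER-alpha, 4x ERE-luc stable. Pre-culture 5 d, phenol red-free, charcoal-stripped FBS. Plated 24 h, compound + E2 0.1 nM final, 22 h 37C/5% CO2. Readout ONE-Glo luminescence.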

[4] = qHTS assay to identify small molecule phospholipidosis (PLD) inducers (AID 1259344; active = well fitted curve in the direction sought with a large enough effect; an effect the other way counts as inactive or inconclusive)
Outline: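 HepG2 cells grown on collagen I take up LipidTOX Red while exposed to compound for 24 h; after fixation they are imaged at 20x and pit metrics are extracted.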

[5] = qHTS assay to identify small molecule HDAC inhibitors (AID 1259364); also: top concentration of the series differs between compounds; nearly all actives have a fitted effect of over 45% in size
Outline: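 Luminescence from a cell-permeant luminogenic class I/II HDAC substrate reports endogenous deacetylase activity in intact HCT-116 cells treated with compounds for 2 h.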

[6] = qHTS assay to identify small molecule HDAC inhibitors - cell viability counter screen (AID 1259365); also: series mostly up to about 92 µM; nearly all actives have a fitted effect of over 50% in size
Outline: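 After overnight seeding at 1,500 cells per well, wild-type HCT-116 cultures took up compounds in DMSO for 2hr at 37 C. Viable cell content came from luminescence with CellTiter-Glo.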

[7] = qHTS assay to identify small molecule agonists of the sonic hedgehog signaling (Shh) pathway (AID 1259368; calls by dose curve;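 also: NIH/3T3-derived 3T3Gli1-Luc cells carrying a stable Gli1-driven firefly luciferase reporter; series mostly up to about 92 µM; nearly all actives have a fitted effect of over 15% in size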)
Outline: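 3T3Gli1-Luc (NIH/3T3 clone, stable Gli1-Luc); 4 hr pre-incubation, then cpd in DMSO 24 hr, 37 C/5% CO2; luciferase reagent 30 min RT; luminescence.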

[8] = qHTS assay to identify small molecule antagonists of the sonic hedgehog signaling (Shh) pathway (AID 1259369; calls by dose curve; also: nearly all actives have a fitted effect of over 45% in size)
Outline: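 3T3Gli1-Luc, conditioned-medium-stimulated, 24hr cpd, 37C/5% CO2; Gli1-driven firefly Luc luminescence after 30min RT with luciferase reagent. Cells plated 4hr before cpd.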

[9] = molecular target: Estrogen receptor beta (Homo sapiens) (UniProt Q92731); assay: qHTS assay to identify small molecule agonists of the estrogen receptor beta (ER-beta) signaling pathway (AID 1259377; active = well fitted activation curve with a large enough effect in the signal ratio in the repeat runs, not every such curve was filed as active; the % refers to the signal ratio)
Sequence of Estrogen receptor beta (Homo sapiens) (Q92731 whole entry, looked up): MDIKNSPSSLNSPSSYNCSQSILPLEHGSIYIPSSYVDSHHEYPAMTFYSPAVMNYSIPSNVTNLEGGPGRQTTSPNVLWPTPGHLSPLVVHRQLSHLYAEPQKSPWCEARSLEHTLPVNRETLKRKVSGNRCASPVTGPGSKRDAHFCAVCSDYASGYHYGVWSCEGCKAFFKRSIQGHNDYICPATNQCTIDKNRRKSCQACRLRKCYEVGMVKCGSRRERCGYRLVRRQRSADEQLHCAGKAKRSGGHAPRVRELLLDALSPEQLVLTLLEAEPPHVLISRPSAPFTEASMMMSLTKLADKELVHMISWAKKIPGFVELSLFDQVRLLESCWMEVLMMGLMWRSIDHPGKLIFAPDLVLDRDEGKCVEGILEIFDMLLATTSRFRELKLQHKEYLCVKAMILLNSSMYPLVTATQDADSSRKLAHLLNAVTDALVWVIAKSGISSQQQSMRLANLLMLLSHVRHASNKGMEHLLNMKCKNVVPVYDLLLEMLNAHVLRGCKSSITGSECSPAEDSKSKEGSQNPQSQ
Outline: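 Read-out: beta-lactamase FRET fluorescence. Cell line: ER-beta-UAS-bla HEK293T in 2% charcoal-stripped FBS. Exposure: 16 hr at 37C. Substrate step: 2 h at room temperature.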

[10] = molecular target: Estrogen receptor beta (Homo sapiens) (UniProt Q92731); assay: qHTS assay to identify small molecule antagonists of the estrogen receptor beta (ER-beta) signaling pathway (AID 1259378; active = well fitted inhibition curve with a large enough effect in the signal ratio in the repeat runs, not every such curve was filed as active; the % refers to the signal ratio)
Outline: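 ER-beta-UAS-bla HEK293T (GripTite) cells in 2% charcoal-stripped FBS medium were preincubated 6 hr at 37C, dosed with compound, then stimulated with 1 nM E2 (final) for 16 hr; beta-lactamase reporter read by B/G FRET fluorescence after 2 hr substrate loading.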

[11] = qHTS assay to identify small molecule agonists of the androgen receptor (AR) signaling pathway in the presence of an antagonist - cell viability counter screen (AID 1259379);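 also: MDA-kb2 human breast cancer cells carrying an MMTV luciferase reporter; series mostly up to about 92 µM; nearly all actives have a fitted effect of over 25% in size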
Outline: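 Cells: MDA-kb2 (MMTV-luc, AR and GR elements), 3,000/well, 5 hr settle. Added: nilutamide 3.0uM final, then compounds (15 conc.). Incubation: 16 hr, 37C, no CO2. Read-out: CellTiter-Fluor, 1 hr, fluorescence.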

[12] = molecular target: Estrogen receptor (Homo sapiens) (UniProt P03372); assay: qHTS assay to identify small molecule agonists of the estrogen receptor alpha (ER-alpha) signaling pathway in the presence of an antagonist (AID 1259383; calls by dose curve; also: top concentration of the series differs between compounds; nearly all actives have a fitted effect of over 15% in size)
Outline: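 VM7Luc4E2, endog. ER-alpha + 4×ERE-luc; charcoal-stripped FBS, phenol red-free, 5 d; 24hr plating; +10.0nM ICI-182,780 (final); cpds 15 conc, 22hr, 37C/5% CO2; ONE-Glo luminescence.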

[13] = qHTS assay to identify small molecule agonists or antagonists of the thyroid stimulating hormone receptor (TSHR) signaling pathway - wild type cell line counter screen (AID 1259384; calls by dose curve)
Outline: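 Wild-type HEK293 cells were plated 18 h at 37 C/5% CO2, pin-dosed with compound plus Ro20-1724 medium, held 30 min at room temperature, then given cAMP-d2 and anti-cAMP-cryptate; fluorescence was read after 1 h. Fifteen concentrations, triplicate.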

[14] = molecular target: Thyrotropin receptor (Homo sapiens) (UniProt P16473); assay: qHTS assay to identify small molecule antagonists of the thyroid stimulating hormone receptor (TSHR) signaling pathway (AID 1259385; calls by dose curve; also: nearly all actives have a fitted effect of over 20% in size)
Sequence of Thyrotropin receptor (Homo sapiens) (P16473 whole entry, looked up): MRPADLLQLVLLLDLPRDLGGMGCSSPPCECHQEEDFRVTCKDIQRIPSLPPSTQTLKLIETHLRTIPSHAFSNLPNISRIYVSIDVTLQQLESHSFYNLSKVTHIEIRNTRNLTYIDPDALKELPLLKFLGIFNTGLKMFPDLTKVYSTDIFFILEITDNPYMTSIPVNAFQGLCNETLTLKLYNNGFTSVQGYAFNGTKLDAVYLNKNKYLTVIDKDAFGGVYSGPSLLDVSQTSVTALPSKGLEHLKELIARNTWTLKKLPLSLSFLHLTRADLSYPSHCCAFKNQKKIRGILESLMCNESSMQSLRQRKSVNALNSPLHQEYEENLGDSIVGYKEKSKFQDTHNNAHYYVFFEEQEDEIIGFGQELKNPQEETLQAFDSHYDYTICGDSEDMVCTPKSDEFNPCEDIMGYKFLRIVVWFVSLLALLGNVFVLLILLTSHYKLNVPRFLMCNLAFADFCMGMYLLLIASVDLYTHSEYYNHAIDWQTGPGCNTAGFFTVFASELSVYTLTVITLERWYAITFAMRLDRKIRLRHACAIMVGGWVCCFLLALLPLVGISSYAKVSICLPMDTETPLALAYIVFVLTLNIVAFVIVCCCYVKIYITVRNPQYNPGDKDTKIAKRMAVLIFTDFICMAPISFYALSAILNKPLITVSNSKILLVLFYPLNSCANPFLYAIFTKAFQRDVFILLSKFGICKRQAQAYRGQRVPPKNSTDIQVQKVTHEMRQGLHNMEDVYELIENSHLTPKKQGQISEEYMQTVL
Outline: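 TSHR-HEK293 cells were plated and held 18 h at 37C/5% CO2, then given compound plus Ro20-1724 and stimulated with TSH at 1.5 ng/mL final. After 30 min at room temperature, cAMP was detected with cAMP-d2/anti-cAMP-cryptate (1 h) by fluorescence.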

[15] = qHTS assay to identify small molecule agonists of the sonic hedgehog signaling (Shh) pathway - cell viability counter screen (AID 1259366); also: nearly all actives have a fitted effect of over 50% in size
Outline: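 Same-well cytotoxicity read. Gli1-Luc reporter 3T3 cells; compounds 24hr, 37C/5% CO2; CellTiter-Fluor fluorescence.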

[16] = qHTS assay to identify small molecule antagonists of the sonic hedgehog signaling (Shh) pathway - cell viability counter screen (AID 1259367); also: nearly all actives have a fitted effect of over 55% in size
Outline: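 After a 4 hr settling period, 3T3 Gli1-Luc cells were treated with DMSO-dissolved chemicals and conditioned medium, kept 24 hr at 37C in 5% CO2, and assayed for viability by CellTiter-Fluor fluorescence following 1 hr reagent incubation.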

[17] = qHTS assay to identify small molecule agonists of the estrogen receptor beta (ER-beta) signaling pathway - cell viability counter screen (AID 1259380); also: nearly all actives have a fitted effect of over 30% in size
Outline: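 HEK293T ER-beta-UAS-bla; 2% CS-FBS; 6 hr pre-plate, 16 hr cpd at 37C/5% CO2; LiveBLAzer read first, then CellTiter-Glo 30 min RT, luminescence.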

[18] = qHTS assay to identify small molecule antagonists of the estrogen receptor beta (ER-beta) signaling pathway - cell viability counter screen (AID 1259382); also: series mostly up to about 92 µM; nearly all actives have a fitted effect of over 55% in size
Outline: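 Cells: ER-beta-UAS-bla HEK293T, 2,000/well, 2% CS-FBS, 6 hr settle. Cpd + E2 (1nM final), 16 hr, 37C/5% CO2. Bla FRET substrate 2 hr RT, then CellTiter-Glo 30 min RT, luminescence.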

[19] = molecular target: Androgen receptor (Homo sapiens) (UniProt P10275); assay: qHTS assay to identify small molecule antagonists of the androgen receptor (AR) signaling pathway using the MDA cell line in the presence of 0.5 nM R1881 (AID 1259243); also: nearly all actives have a fitted effect of over 50% in size
Sequence of Androgen receptor (Homo sapiens) (P10275 whole entry, looked up): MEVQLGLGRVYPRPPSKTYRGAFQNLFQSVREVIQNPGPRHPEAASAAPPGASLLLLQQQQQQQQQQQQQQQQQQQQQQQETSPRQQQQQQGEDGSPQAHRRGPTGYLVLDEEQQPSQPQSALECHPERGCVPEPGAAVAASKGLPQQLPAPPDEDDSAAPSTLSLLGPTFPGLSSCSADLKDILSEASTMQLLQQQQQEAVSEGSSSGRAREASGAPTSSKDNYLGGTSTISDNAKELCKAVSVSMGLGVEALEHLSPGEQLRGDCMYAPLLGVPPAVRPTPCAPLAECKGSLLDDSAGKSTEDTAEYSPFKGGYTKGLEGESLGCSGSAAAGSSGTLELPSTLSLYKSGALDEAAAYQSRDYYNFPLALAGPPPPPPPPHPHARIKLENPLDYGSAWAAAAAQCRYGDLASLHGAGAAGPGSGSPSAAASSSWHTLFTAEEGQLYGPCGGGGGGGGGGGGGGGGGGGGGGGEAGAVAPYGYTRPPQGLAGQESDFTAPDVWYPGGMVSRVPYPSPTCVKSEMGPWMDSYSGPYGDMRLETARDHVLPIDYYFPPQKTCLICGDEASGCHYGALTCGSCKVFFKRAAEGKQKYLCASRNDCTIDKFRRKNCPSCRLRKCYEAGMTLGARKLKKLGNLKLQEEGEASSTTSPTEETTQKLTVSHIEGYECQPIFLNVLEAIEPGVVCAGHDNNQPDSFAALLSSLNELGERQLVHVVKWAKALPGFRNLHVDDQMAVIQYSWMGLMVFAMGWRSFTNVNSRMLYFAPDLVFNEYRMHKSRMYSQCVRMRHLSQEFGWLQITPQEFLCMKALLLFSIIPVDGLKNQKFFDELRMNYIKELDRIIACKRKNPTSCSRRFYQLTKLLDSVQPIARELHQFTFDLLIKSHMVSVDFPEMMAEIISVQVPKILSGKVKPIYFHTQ
Outline: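 Luciferase luminescence is the read-out: compounds are tested for suppressing 0.5 nM R1881-driven MMTV reporter activity in MDA-kb2 cells after 16 hr at 37C.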

[20] = molecular target: Androgen receptor (Homo sapiens) (UniProt P10275); assay: qHTS assay to identify small molecule agonists of the androgen receptor (AR) signaling pathway in the presence of an antagonist (AID 1259381; calls by dose curve; also: nearly all actives have a fitted effect of over 15% in size)
Outline: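 MDA-kb2 cells, 3,000/well, rested 5hr at 37C/0% CO2 → nilutamide 3.0uM final or buffer → compounds, 15 conc. → 16hr at 37C → ONE-Glo, 30min RT → luminescence.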
% is scaled to controls: 0 for no effect and ±100 for the full control effect.

CCCN(CCC)C(=O)Cc1c(-c2ccc(Cl)cc2)nc2ccc(Cl)cn12
inactive: Potency [1] | Potency [2] | Potency [3] | outcome [4] | Potency [5] | Potency [6] | Potency [7] | Potency [8] | Potency [9] | Potency [10] | Potency [11] | Potency [12] | outcome [13] | Potency [14]

CC(C)(C)c1ccc(CCOc2ncnc3ccccc23)cc1
inactive: Potency [1] | Potency [2] | Potency [3] | Potency [5] | Potency [6] | Potency [15] | Potency [16] | Potency [7] | Potency [8] | Potency [9] | Potency [10] | Potency [11] | Potency [17] | Potency [18] | Potency [12] | outcome [13] | Potency [14]

Nc1ccccc1C(=O)OCC(O)CO (centres undefined)
inactive: Potency [1] | Potency [2] | Potency [19] | Potency [3] | Potency [5] | Potency [6] | Potency [15] | Potency [16] | Potency [7] | Potency [8] | Potency [11] | Potency [17] | Potency [20] | Potency [18] | Potency [12] | outcome [13] | Potency [14]

O=C(O)c1ccc(=O)[nH]c1
inactive: Potency [1] | Potency [2] | Potency [19] | Potency [3] | Potency [5] | Potency [6] | Potency [15] | Potency [16] | Potency [7] | Potency [11] | Potency [17] | Potency [20] | Potency [18] | Potency [12] | Potency [14]

CCCC(C)(COC(N)=O)COC(=O)NC(C)C (centres undefined)
inactive: Potency [1] | Potency [2] | Potency [3] | outcome [4] | Potency [5] | Potency [6] | Potency [15] | Potency [16] | Potency [7] | Potency [8] | Potency [11] | Potency [17] | Potency [18] | Potency [12] | outcome [13] | Potency [14]

Nc1c(Br)cc(Br)c2c1C(=O)c1ccccc1C2=O
inactive: activity change, negative = cytotoxicity [1] -0.0291% [at 19 µM] | viability change, negative = cytotoxic [2] 2.34% [at 19 µM] | activity, negative = inhibition [19] -15.1% [at 19 µM] | activity change, negative = inhibition [3] 16.5% [at 19 µM] | activity change, negative = inhibition [5] -14.9% [at 19 µM] | activity change, negative = cytotoxicity [6] -8.35% [at 19 µM] | viability change, negative = cytotoxic [16] -3.04% [at 19 µM] | activity change [7] 9.18% [at 18.9 µM, active compounds read high] | activity change, negative = inhibition [8] -1.9% [at 19 µM] | activity change, negative = cytotoxicity [11] -5.97% [at 19 µM] | activity change, negative = cytotoxicity [17] -3.72% [at 19 µM] | activation [20] 0.208% [at 19 µM] | activity change, negative = cytotoxicity [18] 0.853% [at 19 µM] | activation [12] 1.8% [at 19 µM] | activity change, negative = inhibition [14] -1.61% [at 19 µM]

CC(Cl)C(=O)O (centres undefined)
inactive: Potency [1] | Potency [2] | Potency [19] | Potency [5] | Potency [6] | Potency [15] | Potency [16] | Potency [7] | Potency [8] | Potency [11] | Potency [17] | Potency [20] | Potency [18] | outcome [13] | Potency [14]
